Results taken from PubChem BioAssay (NCATS).
Inconclusive results are not listed. Entries that show only a call come without a potency. Unmarked numbers belong to inactive results. Calls of active or inactive are those of the source. Calls come from the whole dose curve; as a rule, active = well fitted curve in the direction sought with a large enough effect; inconclusive = small, poorly fitted or top-dose-only effect, or another doubt; inactive = no such curve, though single readings can be large; an effect the other way counts as inactive or inconclusive. Where a SMILES comes first, the peptide text is derived from it.

Legend:
[1] = P-glycoprotein substrates identified in KB-3-1 adenocarcinoma cell line, qHTS therapeutic library screen (AID 1346986); note: nearly all actives have a fitted effect of over 60% in size
Summary of the method: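 72 h cell-killing screen, 500 cells/well, CellTiter-Glo luminescence. Paired lines KB-3-1/KB-8-5-11; P-gp dependence checked by tariquidar co-treatment and HEK-293 MDR-19 versus empty-vector cells.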

[2] = P-glycoprotein substrates identified in KB-8-5-11 adenocarcinoma cell line, qHTS therapeutic library screen (AID 1346987); note: nearly all actives have a fitted effect of over 65% in size; for activity change, negative = cytotoxicity: series mostly up to about 44 µM
Summary of the method: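 Luminescence from CellTiter-Glo, read 5 min after addition, quantified survival of KB-8-5-11 (P-gp-overexpressing) cells exposed to compounds for 72 h. AC50 was derived from concentration-response curves.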

In the case of `Cc1ccccc1NC(=O)Nc1ccc(CN2C(=O)N([C@@H](CC(C)C)C(=O)N[C@@H](CC(=O)O)c3ccccc3)C(=O)C2(C)C)cc1`, the Potency [1] is reported as “inactive” and the Potency [2] is reported as “inactive”.

For `CC1CCC2(C(=O)O)CCC3(C)C(=CCC4C5(C)C[C@@H](O)[C@@H](O)C(C)(CO)C5CCC43C)C2C1(C)O` (stereo partly drawn), the Potency [1] was “inactive” and the Potency [2] was “inactive”.

For `CC1OC(O[C@@H]2[C@H](O)[C@@H](OC3OC(CO)C(O)C(O)C3O)[C@H](OC(=O)[C@]34CCC(C)(C)C[C@H]3C3=CCC5[C@@]6(C)CC[C@H](O[C@@H]7O[C@H](C(=O)O)[C@@H](O)[C@H](O[C@@H]8OC[C@@H](O)[C@H](O)[C@H]8O)[C@H]7O[C@@H]7O[C@H](CO)[C@H](O)[C@H](O)[C@H]7O)[C@@](C)(C=O)C6CC[C@@]5(C)[C@]3(C)C[C@H]4O)O[C@@H]2C)C(O)C(O)C1OC1OCC(O)C(O)C1O` (stereo partly drawn), the outcome [1] was “inactive [at 5.11 µM]” and the outcome [2] was “inactive [at 5.11 µM]”.

With `CC(O)C1NC(=O)C2CCCN2C1=O` (stereo not drawn) the Potency [1] was “inactive” and the Potency [2] was “inactive”.

For `C=C1[C@H](OC(C)=O)[C@H]2[C@@H](OC(C)=O)C(C)C[C@]2(OC(C)=O)C(=O)[C@H](C)/C=C/C(C)(C)C(=O)[C@H](OC(=O)C(C)C)[C@H]1OC(C)=O` (stereo partly drawn), the Potency [1] was “inactive” and the Potency [2] was “inactive”.

For `O=C(O)CCc1c(C(=O)O)[nH]c2cc(Cl)cc(Cl)c12`, the Potency [1] was “inactive” and the Potency [2] was “inactive”.

For `C=C1C(O)CC2C(C(=O)O)=COC(O[C@@H]3O[C@H](COC(=O)c4ccc(O)cc4)[C@@H](O)[C@H](O)[C@H]3O)C12` (stereo partly drawn), the Potency [1] was “inactive” and the Potency [2] was “inactive”.

For `COC(=O)[C@H](Cc1cccc(C(=N)N)c1)[C@@H](C)NC(=O)c1ccc(-c2cc[n+]([O-])cc2)cc1`, the Potency [1] was “inactive” and the Potency [2] was “inactive”.

With `O=C(/C=C/c1ccc(O)cc1)OC[C@H]1O[C@H](O[C@@]2(CO)O[C@@H](CO)[C@H](O)[C@H]2O)[C@H](O)[C@@H](O)[C@@H]1O` the Potency [1] was “inactive” and the Potency [2] was “inactive”.

With `CC(=O)NC(C(=O)OC1CCC(C)(C)C2CC=C3C(=O)OCC3C12C)C(C)C` (stereo not drawn) the Potency [1] was “inactive” and the Potency [2] was “inactive”.

For `CC1(C)COC(=O)[C@@H]1O[C@@H]1O[C@H](CO)[C@@H](O)[C@H](O)[C@H]1O`, the Potency [1] was “inactive” and the Potency [2] was “inactive”.

With `CCOC(=O)C1=C(N)Oc2ccc(Cl)cc2C1C(C#N)C(=O)OCC` (stereo not drawn) the Potency [1] was “inactive” and the Potency [2] was “inactive”.

With `CC1OC(OC2CCC3(C)C(CCC4(C)C3C=CC35OCC6(CCC(C)(C)CC63)CCC45C)C2(C)CO)C(OC2OC(CO)C(O)C(O)C2O)C(O)C1OC1OC(CO)C(O)C(O)C1O` (stereo not drawn) the outcome [1] was “inactive [at 9.29 µM]” and the activity change, negative = cytotoxicity [2] was 2.86% [at 9.29 µM].

With `O=C(O)C(Cc1ccccc1)NC(=O)C1CCCN1` (stereo not drawn) (H-Pro-Phe-OH; configuration not given here) the Potency [1] was “inactive” and the Potency [2] was “inactive”.

With `C[C@@H]1O[C@@H](O[C@H]2[C@H](O[C@H]3[C@H](O[C@H]4CC[C@@]5(C)C(CC[C@]6(C)C5CC=C5[C@@H]7CC(C)(C)C[C@@H](O)[C@]7(C)CC[C@]56C)C4(C)C)O[C@H](C(=O)O)[C@@H](O)[C@@H]3O)O[C@H](C(=O)O)[C@H](O)[C@@H]2O)[C@H](O)[C@H](O)[C@H]1O` (stereo partly drawn) the outcome [1] was “inactive [at 9.29 µM]” and the outcome [2] was “inactive [at 9.29 µM]”.

In the case of `Cc1cc(CNC(=O)c2cc(C(=O)NCc3ccc(F)c(C)c3)ncn2)ccc1F`, the Potency [1] is reported as “inactive” and the Potency [2] is reported as “inactive”.

For `CC1(C)Oc2ncnc(N)c2N=C1c1ccc(C2CCC(CC(=O)O)CC2)cc1` (stereo not drawn), the Potency [1] was “inactive” and the Potency [2] was “inactive”.

With `O=C(/C=C/c1ccc(O)c(O)c1)O[C@H]1[C@@H]2C=CO[C@@H](O[C@@H]3O[C@H](CO)[C@@H](O)[C@H](O)[C@H]3O)[C@@H]2[C@@]2(CO)O[C@@H]12` the Potency [1] was “inactive” and the Potency [2] was “inactive”.

With `C[C@@H]1O[C@@H](O[C@@H]2\C=C/C=C\C=C/C=C\C[C@H](C)OC(=O)/C=C\[C@H]3O[C@@H]3C[C@H](O)C[C@]3(O)C[C@@H](O)[C@@H](C(=O)O)[C@H](C2)O3)[C@H](O)[C@H](N)[C@@H]1O` the Potency [1] was “inactive” and the Potency [2] was “inactive”.

In the case of `C=C1CCC2(OC1)OC1CC3C4CC=C5CC(O)CC(O[C@@H]6OC[C@H](OC(=O)C(O)C(C)CC)[C@H](O)[C@H]6O[C@@H]6O[C@@H](C)[C@H](O)[C@@H](O)[C@H]6O)C5(C)C4CCC3(C)C1C2C` (stereo partly drawn), the outcome [1] is reported as “inactive [at 9.29 µM]” and the outcome [2] is reported as “inactive [at 9.29 µM]”.

For `O=C1C(Cl)=C(N2CCOCC2)C(=O)N1c1ccc(Cl)c(Cl)c1`, the Potency [1] was “inactive” and the Potency [2] was “inactive”.

In the case of `C=CC(C)(O)C1CC2C3(C)CCCC(C)(C)C3C(O)C(O)C2(C)O1` (stereo not drawn), the Potency [1] is reported as “inactive” and the Potency [2] is reported as “inactive”.

For `CC(=O)OC1CC(=O)C2(C)C3CC4=C(OC(C)CC4=O)OC3(C)CCC2C1(C)C` (stereo not drawn), the Potency [1] was “inactive” and the Potency [2] was “inactive”.

For `C[C@@H]1O[C@@H](O[C@H]2[C@H](O[C@H]3[C@H](O[C@H]4CC[C@@]5(C)C(CC[C@]6(C)C5CC=C5[C@@H]7CC(C)(C)CC(=O)[C@]7(C)CC[C@]56C)[C@@]4(C)CO)O[C@H](C(=O)O)[C@@H](O)[C@@H]3O)O[C@H](CO)[C@H](O)[C@@H]2O)[C@H](O)[C@H](O)[C@H]1O` (stereo partly drawn), the outcome [1] was “inactive [at 9.29 µM]” and the outcome [2] was “inactive [at 9.29 µM]”.
